The full ranking holds about 39,000 sequences; the median of “fluorescence intensity (a.u.)” is about 4,300, and the highest 2% start at about 39,000. The full list was thinned out, with the highest values kept by preference.
Target: T1, OsSMF1 (Oryza sativa, UniProt Q6ZLB0 1-436)
T1 sequence: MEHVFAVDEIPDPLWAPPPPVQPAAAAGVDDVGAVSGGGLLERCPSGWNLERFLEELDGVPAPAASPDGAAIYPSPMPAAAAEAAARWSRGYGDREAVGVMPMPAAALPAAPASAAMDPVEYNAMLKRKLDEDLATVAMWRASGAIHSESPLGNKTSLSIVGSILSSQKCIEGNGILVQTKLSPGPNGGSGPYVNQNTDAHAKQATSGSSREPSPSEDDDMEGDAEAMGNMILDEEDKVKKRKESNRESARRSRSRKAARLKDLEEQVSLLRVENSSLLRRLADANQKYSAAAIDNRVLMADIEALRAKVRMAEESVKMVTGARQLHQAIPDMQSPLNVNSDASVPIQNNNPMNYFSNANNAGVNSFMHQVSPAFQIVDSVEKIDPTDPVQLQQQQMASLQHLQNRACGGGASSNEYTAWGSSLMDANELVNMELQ
Experiment: protein-binding microarray (RPBM); PBS, 2% BSA, 51.3 ng/ul salmon testes DNA, 50 uM zinc acetate, 200 nM TF, 25 C, 1 h; high values mean tight binding
Conditions: protein: recombinant; tags: N-terminal polyhistidine and DsRed monomer fusion (pET32a); chain copies: 2; label: CyDye5-dUTP incorporated in the synthesized complementary strand; 3' TTTTT single-stranded linker to array surface; dsDNA, one strand shown
Method in brief: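 Transcription factors were each fused at the N-terminus to a polyhistidine tag plus DsRed and expressed in E. coli BL21-CodonPlus before Ni–NTA purification. Binding to a double-stranded custom Agilent array was carried out with 200 nM protein at 25 °C for 1 h in PBS, 2% BSA, salmon testes DNA and 50 µM zinc acetate. The binding signal is per-feature fluorescence intensity, in arbitrary units, on an Axon 4000B scanner.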

Sequence | binding signal
GGCTGACGGCTGGTGAGAAGCCACGTCAGCATTTAATTCCCGGAGTCACCTAGTGCAG | 13100 fluorescence intensity (a.u.)
GAGCCTTACCGGCTCAGACTTGGCATGACGTGGACGTACACGGAGTCACCTAGTGCAG | 22500 fluorescence intensity (a.u.)
CTCCTGGTACGCCTCGCTCAGCTCGTCCACCGTCGCCTCCCGGAGTCACCTAGTGCAG | 3750 fluorescence intensity (a.u.)
CAGAAACCAACCAACACAAGACACCGACCGACGCCGACCACGGAGTCACCTAGTGCAG | 8450 fluorescence intensity (a.u.)
AACCTCCATCTCCCGCCCAGTGCCGCCGCGCCACGTCACCCGGAGTCACCTAGTGCAG | 39100 fluorescence intensity (a.u.)
CCCGCGTCGCATTCAACGCCACGCACACCACTCCACTCCACGGAGTCACCTAGTGCAG | 3470 fluorescence intensity (a.u.)
GTCCATCGGATCGGGAGCGCGCGGCGAGGCAGGCGGGGTCCGGAGTCACCTAGTGCAG | 44300 fluorescence intensity (a.u.)
ACCACACCTTGTCAAAACTTCAGTAACAGCAGAAGTTACACGGAGTCACCTAGTGCAG | 3140 fluorescence intensity (a.u.)
TTCGTCCGTGCGTGCGTGCGTGCGCGACTCGCTCTCACACCGGAGTCACCTAGTGCAG | 10700 fluorescence intensity (a.u.)
CAGTTGACAAATGACAACCGGCACGTTTGCAACATGCAAGCGGAGTCACCTAGTGCAG | 3220 fluorescence intensity (a.u.)
GGGCCAATCTAGTTGTCAACTTCTACTACTGCTAGGAGGACGGAGTCACCTAGTGCAG | 3410 fluorescence intensity (a.u.)
TCCATTAAGCCTCCGTTTAGTAAAGATAAAGATTGGTCAACGGAGTCACCTAGTGCAG | 44200 fluorescence intensity (a.u.)
CGGCCGCGACACGCACACGCCCACCCCACGCCCGCCGCGCCGGAGTCACCTAGTGCAG | 3140 fluorescence intensity (a.u.)
AGAGGGGCAGAGAGAGAGAGTGAGTGAGAAAGAGATCAAGCGGAGTCACCTAGTGCAG | 56600 fluorescence intensity (a.u.)
ACACCATGCGTATGATGCAATACCTATTGACTCCATTGAACGGAGTCACCTAGTGCAG | 3380 fluorescence intensity (a.u.)
GCCACGGTCTCGTTGTGATGTTGTGATATTAGGTTCACTGCGGAGTCACCTAGTGCAG | 46600 fluorescence intensity (a.u.)
GCCTCACAACCCGCATGGACACTGACATCGGCATCATCATCGGAGTCACCTAGTGCAG | 4260 fluorescence intensity (a.u.)
ATTTGTCTTATGTATATGCTGTATAGGATCTATGGACGCCCGGAGTCACCTAGTGCAG | 3520 fluorescence intensity (a.u.)
AAGAGGATGGCTGGGAGGATGACATGTGGAGCCCACATGGCGGAGTCACCTAGTGCAG | 4450 fluorescence intensity (a.u.)
ACCACCACCTCGGCATCTCCTCGTCCTCGAGCCCAATACTCGGAGTCACCTAGTGCAG | 3660 fluorescence intensity (a.u.)
GTCTTCACAAATCCGATGACGCCACGTCATCTATCCGGCCCGGAGTCACCTAGTGCAG | 46400 fluorescence intensity (a.u.)

Sequence | binding signal
TCGTCCGATCCCCTAGCGTGGCCACCGATCCGCCCGTCCCCGGAGTCACCTAGTGCAG | 3230 fluorescence intensity (a.u.)
AAGGAAGTCGTTTTGGACAGCGACACAGTCTCTAAAACACCGGAGTCACCTAGTGCAG | 58900 fluorescence intensity (a.u.)
GTTCGCCGTGGATTTCTTTTCTTGCGTCAGTGATACTGATCGGAGTCACCTAGTGCAG | 5040 fluorescence intensity (a.u.)
CCCACCCCGCGTGCAGCTTAGGCGAACCCTCCTCCCTCCGCGGAGTCACCTAGTGCAG | 3660 fluorescence intensity (a.u.)
TGGAGGAGGAGGAGGGGAGACCACCGGAGGTAGGCGAATCCGGAGTCACCTAGTGCAG | 3140 fluorescence intensity (a.u.)
CCAACCCATCTCCACCGTCCATCTCCATCCGACGCCTCCCCGGAGTCACCTAGTGCAG | 24300 fluorescence intensity (a.u.)
TGTTCCACTGTTGTGTGTGTGGCATTCTTGTACTGCATTTCGGAGTCACCTAGTGCAG | 3360 fluorescence intensity (a.u.)
GGTTTTGGAGAGCGGTTTCACTGACGTGGCAGTGTTGACCCGGAGTCACCTAGTGCAG | 22900 fluorescence intensity (a.u.)
ATCTTGCCGAAGTTGTTGGTGACGAAGTCGAGGCTGCCGACGGAGTCACCTAGTGCAG | 3180 fluorescence intensity (a.u.)
TTCAGGATGAATGGTACGTAACATGATAGGACACTATTCACGGAGTCACCTAGTGCAG | 48700 fluorescence intensity (a.u.)
TCGCAACAACAAGAATGATGATGGCATGACGAAAATGCTACGGAGTCACCTAGTGCAG | 3570 fluorescence intensity (a.u.)
CAACCTCCGATTTCCAAATCCAGTTGTCTTCTTCTTCCCCCGGAGTCACCTAGTGCAG | 7150 fluorescence intensity (a.u.)
AGGCGGTTTTGGCTGATGTGGCGTCTACGTGGCTTGTTTGCGGAGTCACCTAGTGCAG | 25300 fluorescence intensity (a.u.)
CCGCTCGTCGATTAGCCGGCCACGCCTCCCGCTCGTGAAGCGGAGTCACCTAGTGCAG | 3680 fluorescence intensity (a.u.)
ATTGTTTAGTATTGCGTTATGTTATGTTACTTTTGATACACGGAGTCACCTAGTGCAG | 14400 fluorescence intensity (a.u.)
AAACACACTGACACGCATTCGGCCCGTTCCCTCGATGCGTCGGAGTCACCTAGTGCAG | 5340 fluorescence intensity (a.u.)
ATAGTTGTGATTAGATTGTGACGTACACAATGAGTATGCACGGAGTCACCTAGTGCAG | 5250 fluorescence intensity (a.u.)
GCCCAAAGAAAGAAGGAGGTGGACACGTGGGAGATCTGCGCGGAGTCACCTAGTGCAG | 11200 fluorescence intensity (a.u.)
GGCATAATAGGCCAGCCGTGTAGGCAGAGACACCAGTCGGCGGAGTCACCTAGTGCAG | 4530 fluorescence intensity (a.u.)
TAGTAGATAGCTTTGCTCTCTCTCTTCATTTAATATATTCCGGAGTCACCTAGTGCAG | 4540 fluorescence intensity (a.u.)
TCAACCGTATCTGACGCCTGCATTTCCTCTACCAGCCAAGCGGAGTCACCTAGTGCAG | 4010 fluorescence intensity (a.u.)
